“And” between values parts separate entries of the source, which are not always exact repeats. Equal entries are not always repeated. The source made the active and inactive calls. Unless noted, no stated cut-off is given here; in the data, active means nuclear beta-catenin stimulation mostly above about 4.2% (no sharp cut-off); inactive means mostly below about 10%.

Assay [1] is described as follows: P. berghei load reduction in hepatocytes – cell-based, HepG2, luciferase luminescence, HepG2 viability, primary screen (AID 624349; in the data active means parasite load remaining mostly below about 12%, no sharp cut-off; inactive means mostly above about 10%;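 further: 100% = mean of DMSO negative control wells on the same plate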). Particulars: P. berghei liver stage in HepG2, luciferase luminescence, concentration not given here; parasite load remaining: stronger effect = lower value; viability: measured here: HepG2 viability without parasites.
Assay [2] is described as follows: Wnt pathway potentiators raising nuclear beta-catenin – imaging, WNT3A-conditioned medium, mouse C2C12, NPC library, primary screen (AID 1117326). To be noted: stronger effect = higher value.
Assay [3] can be described thus: stimulators of insulin release from INS-1E, primary screen, cell-based, 5 mM glucose, NPC library (AID 1117329;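 active means compound raises insulin release from rat beta cells at 5 mM glucose, no numeric limit stated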). Particulars: rat INS-1E insulin secretion, at 10 µM, stronger effect = higher value.
Assay [4] can be described thus: growth inhibition of GSK3B-pretreated HCT116 cells – cell-based, CellTiter-Glo, 0.2 to 20 µM (AID 1117336;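 active means compounds lowering colon cancer cell viability after pretreatment blocking the GSK3B kinase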). To be noted: HCT116 viability after GSK3B inhibitor, at 20 µM, stronger effect = higher value.
Assay [5] is described as follows: inhibition of endothelial tube formation, primary screen, imaging, VEGF stimulated, CD31 staining, tube area, NPC library (AID 1117340;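 active means compound that reduces growth-factor-driven endothelial tube area in a mixed cell culture, no cutoff stated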). Particulars: VEGF-stimulated ADSC/ECFC co-culture, at 10 µM, stronger effect = higher value.
Assay [6] can be described thus: GLP1 release stimulators, primary, NCI-H716, NPC library (AID 1117341;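 active means compound raises GLP1 secretion from the human gut endocrine cells, with no numeric limit stated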). To be noted: NCI-H716 cells, at 10 µM, stronger effect = higher value.
Assay [7] is described as follows: HCT116 colon cancer cell growth inhibition, primary screen, CellTiter-Glo luminescence, NPC library (AID 1117342;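 active means compounds that lower survival of HCT116 colon cancer cells in the luminescence readout, no numeric limit stated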). To be noted: at 20 µM (top of the series).
Assay [8] can be described thus: reduced SW480 viability measured with CellTiter-Glo, NPC library, primary (AID 1117343;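 active means compounds that lower viability of the colon cancer cells in the luminescence readout, with no numeric limit stated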). To be noted: CellTiter-Glo luminescence; at 20 µM (top of the series). A general note: Cellular ATP, detected with luciferase, serves as a proxy for viable cell number.
Assay [9] can be described thus: NPC library primary testing for decreased DLD-1 cell viability via CellTiter-Glo (AID 1117346;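 active means compounds that lower survival of DLD-1 colon cancer cells in the luminescence readout, no cutoff given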). Particulars: DLD-1 viability, CellTiter-Glo luminescence; at 20 µM (top of the series).
Assay [10] can be described thus: viability loss with induced miR-34 in A549 – imaging, A549 dox-inducible miR-34, nuclei and caspase counts, primary screen (AID 1347080;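 active means compounds whose cell count with miR-34 switched on is under 0.7 times the count with it off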). To be noted: A549 miR-34 inducible, Hoechst nuclei count, 48 h.
Assay [11] is described as follows: MELAS cybrid and Rieske KO viability enhancers – cell-based, MELAS cybrids, Rieske KO mouse fibroblasts, CellTiter-Glo, primary screen (AID 1508586;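 active means mean z-score across replicates of 1.96 or higher in either the MELAS or the Rieske mutant cell line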;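 further: z relative to plate mean and SD of compound and empty wells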). Particulars: low glucose.
Assay [12] can be described thus: galactose survival enhancers in mitochondrial complex I cybrids – cell-based, galactose medium, ATP luminescence, primary screen (AID 1645843;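 active means z-score of at least 1.8 in each of two replicates, scored against plate mean and spread of sample wells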;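 further: positive z means more ATP and so rescue of galactose-driven cybrid death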). To be noted: complex I mutant cybrid cells, 72 h, stronger effect = higher value.
For assay [13], the target named is NAD(+) hydrolase SARM1 (Homo sapiens) (UniProt Q6SZW1). The experiment in a line: blocking NAD cleavage by SARM1 SAM-TIR – cell lysate, NAD-Glo luminescence (AID 1508614;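 active means compound whose remaining NAD level is above about 45 nM, limit read from the data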). To be noted: SAM-TIR HEK293T lysate NADase, at 1 µM, stronger effect = higher value.
Assay [14] is described as follows: compounds altering viability of human ES cells (AID 493140; call rule not given here;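 further: cells exposed to compounds for four days before counting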). Particulars: human embryonic stem cell survival screen; stronger effect = higher value.
Setting [15] is: measured here: relative caspase fold change +Dox/-Dox.
Setting [16] is: measured here: total cells with miR-34 induction, stronger effect = lower value.
[17] abbreviates: measured here: total cells without miR-34 induction.
The mark [18] stands for this setting: MELAS cybrid survival, CellTiter-Glo 48 h, stronger effect = higher value.
The mark [19] stands for this setting: Rieske KO mouse fibroblast survival, CellTiter-Glo 72 h.

NAD(+) hydrolase SARM1 (Homo sapiens), sequence (Q6SZW1 whole entry, looked up): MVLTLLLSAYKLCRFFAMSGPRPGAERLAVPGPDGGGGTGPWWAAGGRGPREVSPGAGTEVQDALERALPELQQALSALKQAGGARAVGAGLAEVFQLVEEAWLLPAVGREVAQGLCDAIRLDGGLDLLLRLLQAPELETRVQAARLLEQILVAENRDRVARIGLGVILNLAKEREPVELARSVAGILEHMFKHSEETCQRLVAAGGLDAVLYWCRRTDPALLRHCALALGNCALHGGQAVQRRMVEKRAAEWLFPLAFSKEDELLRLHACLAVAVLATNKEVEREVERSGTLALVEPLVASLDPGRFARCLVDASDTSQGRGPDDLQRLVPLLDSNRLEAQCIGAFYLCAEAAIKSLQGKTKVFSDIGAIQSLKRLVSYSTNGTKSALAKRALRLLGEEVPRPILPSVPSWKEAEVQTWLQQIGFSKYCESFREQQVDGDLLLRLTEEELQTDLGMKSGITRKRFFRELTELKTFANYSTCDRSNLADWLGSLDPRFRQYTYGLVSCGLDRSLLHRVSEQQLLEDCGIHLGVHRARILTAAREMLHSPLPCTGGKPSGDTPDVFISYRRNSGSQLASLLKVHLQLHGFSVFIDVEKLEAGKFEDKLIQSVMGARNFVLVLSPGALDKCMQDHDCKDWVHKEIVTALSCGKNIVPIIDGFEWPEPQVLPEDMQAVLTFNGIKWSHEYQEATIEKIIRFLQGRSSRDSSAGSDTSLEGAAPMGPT

One may read the viability as a read-out of living cells in per cent, often relative to untreated cells. Turning to `C#C[C@]1(O)CC[C@H]2[C@@H]3CCC4=CC(=O)CCC4=C3C=C[C@@]21CC`, the parasite load remaining in [1] was 55.7% (inactive). Further, the viability in assay [1] is 102%. The nuclear beta-catenin stimulation in assay [2] (at 10 µM) is -0.6% (inactive); in [2] (stimulation, at 2 µM), 0.3%. The insulin secretion stimulation in [3] is 0.7% (inactive). In assay [4], the viability decrease is 14.5% (inactive). In assay [5], the tube area decrease is 41.9% (active). The GLP1 secretion stimulation in assay [6] was 2.8% (inactive). Besides, the inhibition of viability in assay [7] was 26.1% (inactive). The values for the viability decrease (inhibition) in [8] and in assay [9] were 16% (inactive) and -9.5% (inactive), respectively. The values for the fold change in assay [10] (stronger effect = lower value) and in assay [10] (setting [15]) were 0.886 (inactive) and 1.01, respectively. Moreover, the figures for the cell count in assay [10] (setting [16]) and in assay [10] (setting [17]) were 9780 and 11000, respectively. Moreover, the z-score in [11] (setting [18]) is 0.0912 (inactive) and 0.694 (inactive); in [11] (setting [19]), 0.385 and 1.43; in assay [12] it was 0.24 (inactive).
On to `CCOC(=O)c1ccccc1C(=O)OCC`, for which the nuclear beta-catenin stimulation in assay [2] (at 10 µM) was -0.2% (inactive); in [2] (stimulation, at 2 µM) it was -0.3%. For the same molecule, the insulin secretion stimulation in assay [3] is 2.85% (inactive). In addition, in assay [6], the GLP1 secretion stimulation is 0.4% (inactive).
In the case of `CC[N+]1(CCOC(=O)C(O)(c2ccccc2)c2ccccc2)CCCCC1`, the nuclear beta-catenin stimulation in assay [2] (at 10 µM) was -0.3% (inactive); in [2] (stimulation, at 2 µM) it was 0.7%. Further, in [3], the insulin secretion stimulation was -0.8% (inactive). In assay [5], the tube area decrease was 23.5% (inactive). Further, the GLP1 secretion stimulation in assay [6] is 0.5% (inactive).
`[N-]=[N+]=CC(=O)OC[C@H](N)C(=O)O`: the nuclear beta-catenin stimulation in [2] (at 10 µM) was -2.7% (inactive); in [2] (stimulation, at 2 µM) it was -2.4%. In addition, the insulin secretion stimulation in assay [3] was -0.2% (inactive). Besides, the viability decrease in assay [4] is 50.2% (active). Further, in assay [5], the tube area decrease was 12.9% (inactive). The GLP1 secretion stimulation in assay [6] is -1.4% (inactive). Besides, the inhibition of viability in assay [7] was 77.9% (active). Besides, the viability decrease (inhibition) in assay [8] was 104% (active); in assay [9] it was 57.8% (active). For the same molecule, the remaining NAD in [13] is 10 nM (inactive).
As to `ClC1=C(Cl)C2(Cl)C(CBr)CC1(Cl)C2(Cl)Cl` (stereo not given), the nuclear beta-catenin stimulation in assay [2] (at 10 µM) is 1.7% (inactive); in assay [2] (stimulation, at 2 µM), 5.3%. For the same molecule, the insulin secretion stimulation in assay [3] was 0.2% (inactive). In addition, the GLP1 secretion stimulation in [6] was 16.3% (inactive).
`C[C@@H]1CN(C2CCC(C#N)(c3ccc(F)cc3)CC2)CC[C@]1(C(=O)O)c1ccccc1` (stereo not given in full): in [14], the survival was 4.42 (inactive). For the same molecule, the parasite load remaining in assay [1] is 126% (inactive). The viability in assay [1] was 76.2%. The nuclear beta-catenin stimulation in assay [2] (at 10 µM) was 0% (inactive); in assay [2] (stimulation, at 2 µM), 0.4%. Further, the insulin secretion stimulation in assay [3] is -1.7% (inactive). The viability decrease in assay [4] is 18.6% (inactive). Besides, the tube area decrease in assay [5] was 9.6% (inactive). The GLP1 secretion stimulation in [6] is 1.1% (inactive). Also, the inhibition of viability in assay [7] was 15.3% (inactive). The viability decrease (inhibition) is 33.5% (inactive) in assay [8] and 30.7% (inactive) in assay [9]. The fold change in assay [10] (stronger effect = lower value) was 0.976 (inactive); in assay [10] (setting [15]) it was 0.701. The cell count in assay [10] (setting [16]) came out at 9400; in assay [10] (setting [17]), 9630. In addition, the z-score was -1.75 (inactive) in assay [11] (setting [18]) and -1.19 in assay [11] (setting [19]).
In the case of `CCCCCCCCOC(=O)c1ccccc1C(=O)OCCCCCCCC`, the nuclear beta-catenin stimulation in [2] (at 10 µM) was 3.1% (inactive); in assay [2] (stimulation, at 2 µM), -1.3%. Also, the insulin secretion stimulation in assay [3] is 0.05% (inactive). Also, the viability decrease in [4] was 5.3% (inactive). Also, in [6], the GLP1 secretion stimulation is -0.4% (inactive). For the same molecule, the inhibition of viability in assay [7] was 32% (inactive). In addition, the viability decrease (inhibition) is -4.6% (inactive) in [8] and 3.6% (inactive) in [9].
Turning to `CCCCCCC(=O)CCCCCC/C=C/C[C@@H](O)[C@H](O)[C@@](N)(CO)C(=O)O`, the nuclear beta-catenin stimulation in [2] (at 10 µM) is -0.4% (inactive); in assay [2] (stimulation, at 2 µM), 1.7%. Besides, the insulin secretion stimulation in assay [3] is 1.7% (inactive). The viability decrease in assay [4] is -39.7% (inactive). In addition, the tube area decrease in assay [5] was -16.8% (inactive). In addition, the GLP1 secretion stimulation in assay [6] is -2.8% (inactive). Also, the inhibition of viability in assay [7] was -29.4% (inactive). Moreover, the results for the viability decrease (inhibition) in assay [8] and in [9] were 31.4% (inactive) and 9.9% (inactive), respectively. Further, the fold change is 0.991 (inactive) in assay [10] (stronger effect = lower value, cell number ratio, induced over uninduced) and 0.843 in [10] (setting [15]). The cell count turned out to be 5220 in [10] (setting [16]) and 5270 in [10] (setting [17]).
